Laboratory results published in PubChem BioAssay (Tox21).
Results filed as inconclusive are left out. Entries that show only a call come without a potency. Active and inactive are the calls of the source. The call rests on the fitted dose curve; in most records, active means well fitted activation curve with a large enough effect in the signal ratio in the repeat runs (not every such curve was filed as active); inconclusive means weak or mixed curves, or effect the other way; inactive means flat fitted curve, though single readings scatter; the % refers to the signal ratio.

Each molecule was assayed against Bile acid receptor (Homo sapiens) (UniProt Q96RI1) (assay: qHTS assay to identify small molecule agonists of the farnesoid-X-receptor (FXR) signaling pathway (AID 743220)). Conditions: HEK293T FXR-UAS-bla, beta-lactamase FRET ratio, 16 h; series mostly up to 62.6 µM.
Chain of Bile acid receptor (Homo sapiens) (Q96RI1 whole entry, looked up): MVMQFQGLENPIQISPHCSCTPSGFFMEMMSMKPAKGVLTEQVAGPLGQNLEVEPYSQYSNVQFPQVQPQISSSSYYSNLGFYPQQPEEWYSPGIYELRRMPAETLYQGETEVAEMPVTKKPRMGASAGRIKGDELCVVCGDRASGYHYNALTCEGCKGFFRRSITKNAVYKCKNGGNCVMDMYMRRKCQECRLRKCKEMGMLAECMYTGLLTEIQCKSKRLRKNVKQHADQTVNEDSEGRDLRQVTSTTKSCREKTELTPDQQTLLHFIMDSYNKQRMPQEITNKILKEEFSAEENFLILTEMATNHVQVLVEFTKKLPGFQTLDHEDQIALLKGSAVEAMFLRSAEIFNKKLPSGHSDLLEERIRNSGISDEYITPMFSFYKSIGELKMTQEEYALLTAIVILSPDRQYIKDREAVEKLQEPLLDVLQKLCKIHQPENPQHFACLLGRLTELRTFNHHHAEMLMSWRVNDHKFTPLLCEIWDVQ
Excerpt: National Center for Advancing Translational Sciences [NCATS]
NIH Chemical Genomics Center [NCGC]
U.S. Environmental Protection Agency [EPA]
National Institutes of Environmental Health Sciences [NIEHS]
National Toxicology Program [NTP]
U.S. Food and Drug Administration [FDA]
The farnesoid-X-receptor (FXR), a nuclear hormone receptor, is highly expressed in liver, intestine, kidney and adrenal cortex. Natural ligands of FXR are the bile acids (Cholic acid, Chenodeoxy cholic acid etc). FXR is an important regulator of diverse metabolic pathways, including the bile acid homeostasis, lipid and glucose metabolisms. FXR regulates the expression of target genes by binding either as a monomer or as a heterodimer with the retinoid X receptor (RXR). Numerous studies have reported that FXR exerts protective function during cholestasis, diabetes, liver regeneration, and cancer. To identify compounds that activate FXR signaling, GeneBLAzer FXR-UAS-bla HEK 293T cell line (Invitrogen, Carlsbad, CA) containing a beta-lactamase reporter gene under the control of a UAS response element was used to screen the Tox21 10K compound library.
Tox21 Assay Protocol Summary:
FXR-bla cells were dispensed at 5000 cells/5uL/well in 1536-well black wall/clear bottom plates using a Multidrop Combi (Thermo Fisher Scientific, Waltham, MA) dispenser. After the assay plates were incubated at 37C and 5% CO2 for 5 h, 23 nL of compounds dissolved in DMSO, positive controls or DMSO only was transferred to the assay plate by a Pintool station (Kalypsys, San Diego, CA). The assay plates were incubated at 37C for 16 h. After 1 uL of LiveBLAzerTM B/G FRET substrate was added using a Bioraptr Flying Reagent Dispenser (FRD) workstation (Beckman Coulter, Indianapolis, IN), the plates were incubated at room temperature for 2 h, and fluorescence intensity was measured by an Envision plate reader (PerkinElmer, Shelton, CT).
Potency means the concentration at half of the fitted maximal effect.

| Compound | Potency |
| --- | --- |
| COC(=O)/C=C(\C)OP(=O)(OC)OC | inactive |
| CSC1=N[C@@](C)(c2ccccc2)C(=O)N1Nc1ccccc1 | inactive |
| CC1=C2C[C@H]3[C@@H](CC=C4C[C@@H](O)CC[C@@]43C)[C@@H]2CC[C@]12O[C@@H]1C[C@H](C)CN[C@H]1[C@H]2C | 10.7 µM (active) |
| CCO/N=C(\CC)C1=C(O)CC(c2c(C)cc(C)cc2C)CC1=O (stereo not given) | inactive |
| C=CCBr | inactive |
| CCOP(=S)(NC(C)C)Oc1ccccc1C(=O)OC(C)C (stereo not given) | inactive |
| N#CSCc1ccccc1 | inactive |
| [O]=[Cr][O][Cr]=[O] | inactive |
| CN1C2CCC(C)(C)C1CC(OC(=O)C(O)(c1cccs1)c1cccs1)C2 (stereo not given) | inactive |
| O=C(NC(=O)c1ccccc1Cl)Nc1ccc(OC(F)(F)F)cc1 | inactive |
| O=C(Nc1ccc(F)cc1F)c1cccnc1Oc1cccc(C(F)(F)F)c1 | inactive |
| Brc1cccc(-c2ccccc2)c1 | inactive |
| FC(F)C(F)(F)OCC(Cn1cncn1)c1ccc(Cl)cc1Cl (stereo not given) | inactive |
| Oc1cc(Cl)c(Cl)c(Cl)c1Cl | inactive |
| N#CCCl | inactive |
| Clc1ccc(C(c2ccc(Cl)cc2)C(Cl)Cl)cc1 | inactive |
| ClC1(Cl)C2(Cl)C3(Cl)C4(Cl)C(Cl)(Cl)C5(Cl)C3(Cl)C1(Cl)C5(Cl)C24Cl (stereo not given) | inactive |
| CCCCc1ccccc1 | inactive |
| CC(C)[C@@H](Nc1ccc(C(F)(F)F)cc1Cl)C(=O)OC(C#N)c1cccc(Oc2ccccc2)c1 (stereo not given in full) | inactive |
| Clc1cc(Cl)c(-c2cc(Cl)c(Cl)cc2Cl)cc1Cl | inactive |

| Compound | Potency |
| --- | --- |
| CCN(CC)CCN1C(=O)CN=C(c2ccccc2F)c2cc(Cl)ccc21 | inactive |
| Cc1ccccc1OP(=O)(Oc1ccccc1C)Oc1ccccc1C | inactive |
| NC1CCC(CC2CCC(N)CC2)CC1 (stereo not given) | inactive |
| CC(C)(C)c1ccc(OP(=O)(Oc2ccccc2)Oc2ccccc2)cc1 | inactive |
| C[C@@H]1CC2=CC(=O)CC[C@@H]2[C@H]2CC[C@@]3(C)[C@@H](CC[C@]3(C)O)[C@@H]21 | inactive |
| O=C(O)CCCCCCNC1c2ccccc2CCc2ccccc21 | inactive |
| CCCCCCC[CH2][Sn]([Cl])([Cl])[CH2]CCCCCCC | inactive |
| O=C(O)[C@H](O)[C@@H](O)C(=O)O | inactive |
| CN1CCc2cc(Cl)c(O)cc2[C@H]2c3ccccc3CC[C@@H]21 | inactive |
| CC#C[C@]1(O)CC[C@H]2[C@@H]3C[C@H](C)C4=CC(=O)CC[C@]4(C)[C@H]3CC[C@@]21C | inactive |
| N#Cc1sc2c(=O)c3ccccc3c(=O)c=2sc1C#N | inactive |
| CC(C)=CC1C(C(=O)OC(C#N)c2cccc(Oc3ccccc3)c2)C1(C)C (stereo not given) | inactive |
| COC(=O)c1cc(Oc2ccc(Cl)cc2Cl)ccc1[N+](=O)[O-] | inactive |
| CC(Cc1ccccc1)N(C)Cc1ccco1 (stereo not given) | inactive |
| CCCCCCCCCCCCCCn1cc[n+](C)c1 | inactive |
| COP(=O)(OC)O/C(=C\Cl)c1cc(Cl)c(Cl)cc1Cl | inactive |
| O=C(Cl)c1ccccc1F | inactive |
| COP(=S)(NC(C)C)Oc1ccc(C)cc1[N+](=O)[O-] (stereo not given) | inactive |
| CCN(CC)CCc1c[nH]c2ccccc12 | inactive |
| CCC(OC(C)=O)C(CC(C)NC)(c1ccccc1)c1ccccc1 (stereo not given) | inactive |
